Assay results: PubChem BioAssay (NCI)
Compounds without any hit were thinned out: in the full panel of roughly 83,000, 20% have a hit.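 Each cell line was grown in a 96-well plate and treated with one concentration of compound for 48 hours. Values below 10 were considered active.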 Values without a mark were called inactive. Activity calls are given as the source filed them.

What follows are compounds tested on HL-60(TB) leukemia (assay: NCI-60 one-dose screen, 48 h (100 = growth as untreated, 0 = no growth, -100 = all killed)). Settings: 10 µM unless noted.

How did the growth turn out when `NC(=O)C(=O)c1ccccc1NC=O` was run?
The growth was 101%.

`CC1SC(c2cccc(Oc3ccccc3)c2)N(CCc2cccs2)C1=O` (stereo unspecified) was tested. Which growth did it give?
The growth was -21.9% (active).

Which growth does the source give for `Cc1cccc(NC2=C(Cl)C(=O)c3nc(C)ccc3C2=O)c1` here?
The growth was -14.9% (active).

For `CCCCc1n(Cc2ccc3ccccc3c2)cc[n+]1Cc1ccc2ccccc2c1`, which growth is on record?
The growth was -52.6% (active).

Which growth does the source give for `Cn1c(/C(C#N)=C/c2ccc3ccccc3c2)cc2ccccc21` here?
The growth was -6.93% (active).

`COc1cc2oc(-c3cccc(C(=O)Nc4ccc(Br)cc4)c3)cc(=O)c2c(OC)c1OC` was tested. Which growth did it give?
The growth was 38.6%.

With `O=c1oc2ccc(F)cc2c(=O)n1-c1ccc(Cl)cc1F` as the compound, how does the growth read?
The growth was -45.3% (active).

`COc1nc2ccccc2cc1/C=[N+](\[O-])c1ccccc1` was tested. Which growth did it give?
The growth was -18.5% (active).

With `C[C@]12CCC3c4ccc(O)cc4C[C@@H](CCCCCCCCCS(=O)CCCC(F)(F)C(F)(F)F)C3C1CC[C@@H]2O` (stereo partly specified) as the compound, how does the growth read?
Its growth is 73.3%.

With `CN1CCN(Cc2ccc(NC(=O)c3[nH]ncc3Nc3ncnc4c3CCC4)cc2)CC1` as the compound, how does the growth read?
The growth was -22.1% (active).

Which growth does the source give for `Cc1cc(N2CCN(CC(=O)Nc3ccc4c(ccn4Cc4ccccc4)c3)CC2)nc(N2CCOCC2)n1` here?
Its growth is 87.3%.

Which growth does the source give for `NC(CCC(=O)NC(CS)C(=O)NCC(=O)O)C(=O)O` (stereo unspecified) here?
The growth was 73.1%.

For `Cc1ccc(Cn2c(-c3cccs3)nc3ccccc32)cc1`, which growth is on record?
Its growth is 122%.

For `COc1cc(CSc2nc3ccc(C)cc3c(=O)n2Cc2ccccc2)cc(OC)c1OC`, which growth is on record?
The growth was 17%.

`CCCCOC(=O)c1ccc(NC(=O)CCl)cc1` was tested. Which growth did it give?
The growth was 25.3%.

Which growth does the source give for `CSc1ccc(N=C=C(c2ccccc2)c2ccccc2)cc1` here?
Its growth is 79.8%.
